# Most compounds without a hit are left out; they make up all but 18% or so of the library.
# TDP1 cell noCPT – qHTS for Inhibitors of human tyrosyl-DNA phosphodiesterase 1 (TDP1): qHTS in cells in absence of CPT; DT40 Tdp1-/- hTDP1 cells, no CPT, ATP luminescence, 48 h; Potency, µM (highest dose often 46.2 µM), for inactives: top-dose activity change, negative = growth inhibition, usual class: inhibitors; 420,000 tested, 15% active; AID 686978, 2013; also: potency is read from the fitted curve at half-maximal effect; nearly all actives have a fitted effect of over 55% in size
#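 Seeded 400 DT40-hTDP1 cells/well (vehicle DMSO, no 20 nM CPT); pinned compounds; ≥48 hr at 37 °C; CellTiter-Glo luminescence as viability measure.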
# DT40 TDP1 CPT – qHTS for Inhibitors of human tyrosyl-DNA phosphodiesterase 1 (TDP1): qHTS in cells in presence of CPT; chicken DT40 Tdp1-/-;hTDP1 cells + 20 nM CPT, ATP luminescence, 48 h; Potency, µM (doses to about 46.2 µM), without a hit: at the highest dose activity change, negative = growth inhibition, usual class: inhibitors; 420,000 tested, 12% active; also: potency is read from the fitted curve at half-maximal effect; nearly all actives have a fitted effect of over 55% in size
#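 Chicken DT40 Tdp1-/- cells complemented with human TDP1, 400 cells/well, exposed to compounds plus 20 nM camptothecin for at least 48 h at 37 C; viability read as ATP content by CellTiter-Glo luminescence.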
# IL1B secr inh – qHTS for Inhibitors of Inflammasome Signaling: IL-1-beta AlphaLISA Primary Screen; THP-1 LPS/ATP IL-1B secretion, AlphaLISA, 16 h; active compounds read low; activity change, % at 57.5 µM; 360,000 tested, 4.7% active; in the data active = activity change below about -50%; inconclusive = mostly about -30% to -49%
#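 Secreted IL-1B measured by AlphaLISA bead assay after 16 h compound exposure of THP-1 cells; compounds (final up to 57.5 uM) added 1 h before LPS (250 ng/mL) and ATP (1.25 mM) stimulation; lower signal means less secretion.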
# LDHA block – qHTS assay for inhibitors of human lactate dehydrogenase | L-lactate dehydrogenase A chain (Homo sapiens), P00338 | 480,000 tested, 0.15% active | purified LDHA, NADH/diaphorase-resazurin fluorescence; active compounds read low | activity change, % (values are at about 110 or 230 µM) | AID 1347041, 2019; in the data active = activity change below about -30%; inconclusive = mostly about -25% to -30%;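 also: plate controls were DMSO wells for no effect and wells without enzyme for full effect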
#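 Human LDH5 (2 nM) was incubated with 0.06 mM NADH and 0.2 mM pyruvate for 5 min at room temperature in Tris pH 7.4. Remaining NADH was coupled through diaphorase/resazurin, and resorufin fluorescence was read at 0 and 20 min.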
# RORg inh – qHTS for inhibitors of ROR gamma transcriptional activity; Drosophila S2 Gal4-RORgamma UAS-luciferase reporter, 20 h; Potency, µM (series often up to 53.6 µM), without a hit: at the highest dose activity change, negative = inhibition, actives largely listed as inhibitors; 310,000 tested, 5.4% active; also: potency is read from the fitted curve at half-maximal effect; nearly all actives have a fitted effect of over 60% in size
# Target sequence (P51450 whole entry, looked up, the tested form may be a part): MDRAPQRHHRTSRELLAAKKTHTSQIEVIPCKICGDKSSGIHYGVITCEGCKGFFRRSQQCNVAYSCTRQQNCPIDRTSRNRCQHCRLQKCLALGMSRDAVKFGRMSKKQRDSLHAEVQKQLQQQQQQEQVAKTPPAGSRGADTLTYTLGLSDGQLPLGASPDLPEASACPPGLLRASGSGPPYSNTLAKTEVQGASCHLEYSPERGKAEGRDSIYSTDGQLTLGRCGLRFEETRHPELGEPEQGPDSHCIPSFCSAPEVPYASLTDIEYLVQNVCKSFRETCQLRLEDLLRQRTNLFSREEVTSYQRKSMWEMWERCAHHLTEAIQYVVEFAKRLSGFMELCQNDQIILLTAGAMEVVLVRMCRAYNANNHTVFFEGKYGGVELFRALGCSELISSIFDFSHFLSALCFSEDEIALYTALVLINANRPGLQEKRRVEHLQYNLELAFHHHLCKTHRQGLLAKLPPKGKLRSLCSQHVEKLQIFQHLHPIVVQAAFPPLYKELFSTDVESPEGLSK
#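 Read-out: Photinus luciferase luminescence; inhibitors lower reporter signal. Insect Schneider cells with Gal4-ROR gamma fusion under metallothionein promoter, UAS reporter; 700 uM final copper sulfate induction, 20 hr, ambient temperature.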
# Gal4-VP16 FLuc – VP16 counterscreen qHTS for inhibitors of ROR gamma transcriptional activity. Drosophila S2 Gal4-VP16 UAS-luciferase, luminescence, 20 h. Potency, µM (doses to about 53.6 µM), without a hit: at the top dose activity, negative = inhibition, usual class: inhibitors. 310,000 tested, 3.5% active. AID 2546, 2010;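 also: Gal4-VP16 expression switched on by copper sulfate through the metallothionein promoter; potency is read from the fitted curve at half-maximal effect; nearly all actives have a fitted effect of over 50% in size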
# * hit, by the source's call; ? = inconclusive; / = no result shown; [ ] = dose if it differs, or a comment. Unless noted, calls follow the shape of the dose curve; as a rule, active = well fitted curve in the direction sought with a large enough effect; inconclusive = small, poorly fitted or top-dose-only effect, or another doubt; inactive = no such curve, though single readings can be large; an effect the other way counts as inactive or inconclusive. Unless noted, % is scaled to controls: 0 for no effect and ±100 for the full control effect.
SMILES,TDP1 cell noCPT,DT40 TDP1 CPT,IL1B secr inh,LDHA block,RORg inh,Gal4-VP16 FLuc
O=C(NCc1ccc(Cl)cc1)c1cnc(N2CCCCC2)c2ccccc12,?,?,/,-2.6,/,/
COc1cc(OC)c(OC)cc1/C=C/C(=O)c1ccc(NS(=O)(=O)c2ccc(C)cc2)cc1,?,?,-59.9*,9.8,?,5.2%
CC1(C)Nc2cccc3cccc(c23)N1,16.4µM*,?,6.7,18.2,/,/
CC(=O)Nc1c(O)cc(Br)c2nonc12,-9.9%,2.5%,/,1.3,/,/
CCCC(=O)Nc1nc2c(s1)CC(C(C)(C)C)CC2 (stereo unspecified),20.6µM*,18.4µM*,/,1.2,/,/
COc1ccc(Nc2nc(N)c([N+](=O)[O-])c(NC3CCCCC3)n2)cc1,?,16.4µM*,-95.4*,0.5,?,?
Cc1ccc(C2=NN(C(=O)c3cccs3)C(c3ccccc3O)C2)cc1 (stereo unspecified),?,?,-26.4,-3.2,0.2%,-12.3%
COC(=O)C1=C(C)N(c2ccc(C)c(C)c2)C(=S)NC1c1ccsc1 (stereo unspecified),/,/,/,-24.5,/,/
N#C/C(=C\c1c(Cl)cccc1Cl)c1nc2ccccc2[nH]1,-26.0%,?,-93.4*,-2.3,-31.4%,-18.6%
COc1ccc(/C=C/c2nc3ccccc3n2Cc2ccccc2OC)cc1,8.2µM*,7.31µM*,-201.0*,-7.8,14.1µM*,-83.9%
O=c1cc(/C=C/c2ccc([N+](=O)[O-])cc2)c2ccccc2[nH]1,-6.3%,-19.5%,/,/,/,/
Cc1cccc(Cc2c(C)nc3nc(SCc4ccccc4F)nn3c2C)c1,9.2µM*,13µM*,/,0.2,/,/
Cc1cc(C)n(CCN(C)Cc2nc(Cc3ccccc3F)no2)n1,-2.3%,2.7%,6.3,-4.3,11.2µM*,?
CN1c2ccccc2C(C)(C)[C@]12C=Cc1cc(O)ccc1O2,7.31µM*,2.59µM*,37.1,14.2,-129.8%,15.8µM*
CN1/C(=C\C(=O)c2cccc([N+](=O)[O-])c2)Sc2ccccc21,-7.5%,20.1%,14.4,-6.5,19.8%,18.6%
O=C(COc1ccccc1Cl)Nc1nc2c(s1)CCCC2,10.3µM*,8.2µM*,/,-12.0,/,/
COc1ccc(CNC(=O)c2ccc3nc(Cc4ccccc4F)oc3c2)cc1,/,/,/,-0.3,/,/
CC(/C=C/c1ccccc1)=N\NC(=O)c1ccc(C(C)(C)C)cc1,/,/,/,-4.4,/,/
Cc1cccc(C(=O)Nc2nnc(C3CC(=O)N(c4cc(C)cc(C)c4)C3)s2)c1 (stereo unspecified),/,/,/,4.2,/,/
NC(=S)N/N=C1\CC(c2ccc3c(c2)OCCCO3)Oc2ccc(F)cc21 (stereo unspecified),4.61µM*,2.59µM*,-70.7*,-5.8,-4.7%,0.562µM*
C=CCNc1nc(C(=O)OC(C)C(=O)c2ccc3c(c2)CCC3)cs1 (stereo unspecified),/,/,/,3.0,/,/
CC(C)CNc1nc(-c2ccc(S(=O)(=O)N3CCCC3)cc2)cs1,/,/,/,9.9,/,/
CCCCCn1c(COc2ccc(Cl)cc2)n[nH]c1=S,/,/,/,7.4,/,/
O=C(Cc1ccccc1F)Nc1ccc(S(=O)(=O)N2CCCCC2)cc1,4.1%,-21.3%,5.4,1.5,5.6%,3.4%
Cc1ccc(-c2nnc(SCC(N)=O)nc2-c2ccc(C)cc2)cc1,?,?,10.9,-5.7,-72.6%,-4.7%
SMILES,TDP1 cell noCPT,DT40 TDP1 CPT,IL1B secr inh,LDHA block,RORg inh,Gal4-VP16 FLuc
CSCC[C@H](NC(=O)OC(C)(C)C)C(=O)N/N=C/c1ccc2nccnc2c1,11.6µM*,?,18.7,2.4,30.7%,-9.3%
Cn1c(=O)[nH]c(=O)c2c1nc(Sc1ccccc1)n2CCCc1ccccc1,/,/,/,2.5,/,/
CCCC1=C(C(=O)OCC)C(c2ccc(N(C)C)cc2)n2ncnc2N1 (stereo unspecified),25.9µM*,?,16.8,2.8,-32.9%,-5.6%
O=C(NC(Sc1ccc(Cl)cc1)C(=O)O)c1ccccc1 (stereo unspecified),?,20.6µM*,-2.1,-7.3,/,/
CC(=O)c1ccc(NS(=O)(=O)c2ccc(C)cc2)cc1,-5.2%,-15.3%,16.1,0.3,20.8%,-8.6%
O=C(O)c1ccc(-c2cc3ccccc3oc2=O)cc1,/,/,/,0.2,/,/
Nc1nc2c(ncn2[C@@H]2O[C@H](CO)[C@@H](O)[C@H]2O)c(=O)[nH]1,3.7%,18.2%,/,/,1.1%,-0.5%
COc1ccccc1OC1=NS(=O)(=O)c2ccccc21,13µM*,20.6µM*,-1.2,0.0,-0.3%,1.3%
COCCN1C(=O)C(=O)/C(=C(/O)c2ccc(OC(C)C)c(C)c2)C1c1ccc(Br)cc1 (stereo unspecified),/,/,/,10.0,/,/
CCOCc1c(C(=O)Nc2ccccc2N2CCN(C)CC2)oc2ccccc12,10.3µM*,8.2µM*,-57.5*,-6.5,/,/
Cc1ccc(Cl)cc1NC(=O)c1ccc(NC(=O)N2CCSc3ncccc32)cc1,20.6µM*,?,/,-4.4,/,/
CC(=O)c1cc(-c2ccccc2)n(CC(=O)Nc2cccc(C)c2)c1C,14.6µM*,18.4µM*,-4.1,-11.2,16.8%,-4.8%
Cc1ccc(NC(=S)NNC(=S)NC2CCCCC2)cc1,?,?,-18.1,-11.3,15.8µM*,?
CCN(C(=O)c1cc2c(s1)CCCC2)C1CC1,/,/,/,-3.6,/,/
CC1(C)CC(=O)C2=C(C1)N(Cc1ccccc1)C(C1CCCCC1)=NC2(C(F)(F)F)C(F)(F)F,/,/,/,0.6,/,/
Cc1nc2cc(NC(=O)CC3(C(=O)O)CCCCC3)ccc2o1,/,/,/,8.9,/,/
Cc1ccccc1OCC(=O)N1CCC(NC(=O)c2ccccc2)CC1,/,/,/,6.1,/,/
CC(=O)C1=C(C)NC(SCC(N)=O)=C(C#N)C1c1ccco1 (stereo unspecified),19.7%,26.1%,-12.3,-10.9,?,22.0%
O=C(O)CCCN1C(=O)/C(=C/c2ccncc2)SC1=S,?,?,-80.2*,18.2,8.91µM*,10µM*
Cc1ccc(NC(=O)CCn2nc(C)c(S(=O)(=O)N3CCCCC3)c2C)cc1Cl,16.4µM*,?,/,5.3,/,/

# Assay outcomes as filed in PubChem.
